The values below come from PubChem BioAssay (NCI).

Test [1] can be described thus: NCI Yeast Anticancer Drug Screen. Data for the rad50 strain (AID 155).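 Note: 0% = growth of vehicle-only cultures of the same strain.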 The settings on record: S. cerevisiae rad50 strain growth inhibition; at 50.0 µM; active compounds read high. The gist of the method:
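Yeast carrying a defined DNA repair defect were exposed to test compounds, and growth was compared with vehicle-treated controls to give percent inhibition.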

Test [2] is described as follows: NCI Yeast Anticancer Drug Screen. Data for the mec2-1 strain (AID 157). As to conditions: S. cerevisiae mec2-1 strain, at 50.0 µM, active compounds read high. The gist of the method:
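Mutant yeast (mec2-1) grown with compound; growth inhibition relative to vehicle control reported.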

Test [3] is described as follows: NCI Yeast Anticancer Drug Screen. Data for the sgs1 mgt1 strain (AID 161).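 Note: 0% = growth of cultures given vehicle only.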 The settings on record: S. cerevisiae sgs1 mgt1 strain, at 50.0 µM, active compounds read high. In a few lines:
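This yeast growth screen uses a strain with defined DNA-repair lesions; compound-treated growth is compared with vehicle-treated growth.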

The nature of test [4]: NCI Yeast Anticancer Drug Screen. Data for the cln2 rad14 strain (AID 165).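 Note: 0% = growth equal to vehicle treated cultures.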 As to conditions: S. cerevisiae cln2 rad14 strain, at 50.0 µM, active compounds read high. In a few lines: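 Readout is yeast growth inhibition versus vehicle-treated controls, using a strain with cln2 and rad14 alterations exposed to compound.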
Test [5] is described as follows: NCI Yeast Anticancer Drug Screen. Data for the bub3 strain (AID 167). As to conditions: S. cerevisiae bub3 mutant strain, at 50.0 µM, active compounds read high. In a few lines:
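Compounds were applied to a genetically altered yeast strain carrying a cell-cycle control defect. Growth inhibition was scored against vehicle-treated controls.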

Test [6] is described as follows: NCI Yeast Anticancer Drug Screen. Data for the mlh1 rad18 strain (AID 175). As to conditions: S. cerevisiae mlh1 rad18 strain growth inhibition; at 50.0 µM; active compounds read high. The gist of the method:
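Genetically defined yeast (DNA repair-deficient) exposed to compounds; growth inhibition determined relative to vehicle.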

The panel holds about 79,000 compounds, 15% with a hit somewhere; the sample as a whole holds those more often. Unmarked numbers belong to inactive results. Calls of active or inactive are those of the source. Cut-off read from the data, not from the text of the source: active = growth inhibition above about 70%; inactive = the rest.

As to `COc1ccc(Cc2ccc3[nH]c(=O)cc(C)c3c2)cc1S(=O)(=O)O`, the growth inhibition in test [1] is 33.8%; in test [2], -17.6%; in test [3], -15.5%; in test [4], 41.7%; in test [5], -17.7%; in test [6], 8.95%.
On to `COC(=O)CCc1cc(=O)oc2ccc3cc(CC(=O)OC)oc3c12`, for which the growth inhibition in test [1] is 5.75%; in test [2] it was -7.65%; in test [3], 4.7%; in test [4], -6.1%; in test [5] it was -7.2%; in test [6], 2.15%.
As for `Cc1ccc(C(C)(C#N)Nc2ccccc2)cc1` (stereo not given), the growth inhibition was -7.05% in test [1]; -1.8% in test [2]; -8.2% in test [3]; -25.2% in test [4]; -11.2% in test [5]; -0.45% in test [6].
Regarding `CCNC(=O)NS(=O)(=O)c1ccc(Sc2ccc(Cl)cc2)nc1`, the growth inhibition is -5.8% in test [1]; -2.95% in test [2]; -7.5% in test [3]; -5.7% in test [4]; -0.55% in test [5]; -0.4% in test [6].
As to `NC(=O)c1cccc2c1OCO2`, the growth inhibition in test [1] is -8.75%; in test [2] it was 9.7%; in test [3], -7.35%; in test [4], -10.6%; in test [5], -0.6%; in test [6], -5.25%.
For `Cc1cc(C)cc(N=Nc2c(N)nc(N)[nH]c2=O)c1`, the growth inhibition in test [1] was 4.85%; in test [2], -10.7%; in test [3] it was -49.9%; in test [4], -11.2%; in test [5] it was -3.2%; in test [6], -7.3%.
For `CCC(CC(N)=O)C(C#N)(C#N)C(N)=O` (stereo not given), the growth inhibition was 12.9% in test [1]; 5.05% in test [2]; -4.05% in test [3]; -2.85% in test [4]; 7.1% in test [5]; 3.95% in test [6].
Regarding `CC1(C)CC(C(N)=O)C(C)(C)N1O` (stereo not given), the growth inhibition is 13% in test [1]; 7.55% in test [2]; 23.6% in test [3]; 17.9% in test [4]; 23.8% in test [5]; 7.1% in test [6].
As for `Cc1c(C)c(C(Cl)(Cl)Cl)c(C)c(C)c1Br`, the growth inhibition in test [1] was -0.7%; in test [2] it was 4.8%; in test [3], -0.75%; in test [4] it was 8.15%; in test [5], 3.6%; in test [6], -7.3%.
In the case of `Cc1nc(N)[nH]c(=O)c1CCCN=Cc1ccc([N+](=O)[O-])cc1`, the growth inhibition in test [1] is 4.3%; in test [2], 6%; in test [3] it was 14.4%; in test [4] it was 7.7%; in test [5], 31.6%; in test [6], 29.9%.
For `CCCCCCC(=O)C/C(CCC(=O)N(Cc1ccccc1)Cc1ccccc1)=N\NC(N)=O`, the growth inhibition in test [1] is -6.65%; in test [2], 2.75%; in test [3] it was -14.8%; in test [4], 3.75%; in test [5] it was -6.65%; in test [6], -20.8%.
In the case of `C=C1CC(CCCCCCC2CC(=C)C(=O)O2)OC1=O` (stereo not given), the growth inhibition in test [1] is 11.2%; in test [2], 1.05%; in test [3], -0.35%; in test [4], 2.3%; in test [5], 25.4%; in test [6], -25.9%.
Regarding `COc1c(O)c2c(=O)cc3c4c5c(cc(=O)c6c(O)c(OC)c(CC(C)O)c(c(c1CC(C)O)c24)c65)OCO3` (stereo not given), the growth inhibition was 74.5% (active) in test [1]; 97.8% (active) in test [2]; 76.3% (active) in test [3]; 37.5% in test [4]; 5.55% in test [5]; 70.5% (active) in test [6].
As for `O=C(O)C(F)(F)C(F)(F)C(F)(F)C(F)(F)C(=O)O`, the growth inhibition in test [1] was -1.85%; in test [2] it was -2.95%; in test [3], -37.8%; in test [4] it was -28.3%; in test [5] it was -45.8%; in test [6] it was -22.8%.
For the compound `O=C(O)c1cccc(S(=O)(=O)NN2C(=O)CSC2c2ccccc2Cl)c1` (stereo not given), the growth inhibition in test [1] is 28.5%; in test [2], -3.95%; in test [3], 2.85%; in test [4] it was 5.9%; in test [5], 12.7%; in test [6], 28.7%.
Take `CCCCCN(CCCCC)C(C)=O`: the growth inhibition in test [1] was 6.85%; in test [2], 5.95%; in test [3], 2.3%; in test [4], -0.65%; in test [5] it was -2.15%; in test [6], 7.45%.
For the compound `CC(C)=CC(=O)OC1C2C(C)=CC(O)C(O)C2(C)C2C3(O)OCC24C(CC(=O)OC14)C(C)C3O` (stereo not given), the growth inhibition in test [1] is 56.5%; in test [2], 38.1%; in test [3], 23.4%; in test [4] it was 48.4%; in test [5], 53.5%; in test [6], 86.8% (active).
For `Clc1ccc(C2SC=Cc3ccccc32)cc1` (stereo not given), the growth inhibition in test [1] was 53.8%; in test [2] it was 33.8%; in test [3] it was 47.6%; in test [4], 5.9%; in test [5], 49.8%; in test [6] it was 37.7%.
Consider `COC(=O)C(=O)OC`, for which the growth inhibition in test [1] was 27.1%; in test [2], -10%; in test [3], -11.3%; in test [4] it was -39%; in test [5] it was 1.15%; in test [6], -3.35%.
`COC(=O)C1(Cc2ccccc2)Cc2ccccc2C1=O` (stereo not given): the growth inhibition in test [1] was -3.1%; in test [2], 3%; in test [3] it was 37.7%; in test [4], 33.9%; in test [5], 39.2%; in test [6], -3%.
As for `O=CC12c3ccccc3C(c3ccccc31)C1C(=O)NC(=O)C12` (stereo not given), the growth inhibition was 1.65% in test [1]; -1.05% in test [2]; 7.6% in test [3]; 31.1% in test [4]; -18.3% in test [5]; 6.65% in test [6].
Take `COC(=O)C(=O)c1cc(C)n(C)c(=O)c1CN1C(=O)c2ccccc2C1=O`: the growth inhibition is -14.2% in test [1]; 14.8% in test [2]; 13.8% in test [3]; -18.9% in test [4]; -11.8% in test [5]; -12.8% in test [6].
Regarding `Cc1ccc(N=Nc2ccc(C)cc2NC(=O)CCl)cc1`, the growth inhibition is -17.7% in test [1]; -15.8% in test [2]; -21.9% in test [3]; -21.9% in test [4]; 3.2% in test [5]; -15.2% in test [6].
Turning to `COC1=CC(=O)C(C2CC(=O)c3c(O)cc(O)cc3O2)=CC1=O` (stereo not given), the growth inhibition in test [1] was -4.2%; in test [2], 0.85%; in test [3], 11.2%; in test [4] it was 7.95%; in test [5], -20.8%; in test [6], -63.9%.
For the compound `CC(C)C(CCN1CCCC1(C)C)(C(N)=O)c1ccccc1` (stereo not given), the growth inhibition was -4.85% in test [1]; -12.6% in test [2]; -4.2% in test [3]; -34% in test [4]; 9.6% in test [5]; 7.75% in test [6].
Turning to `CC(=O)Nc1ccc2ccccc2c1SC1CC(=O)N(c2ccccc2)C1=O` (stereo not given), the growth inhibition in test [1] was -24.1%; in test [2], -3%; in test [3], -26.2%; in test [4] it was -23.4%; in test [5], -15.8%; in test [6], -20.6%.
On to `C=CCCC(=O)OC(C)(C)C`, for which the growth inhibition in test [1] was 16.8%; in test [2], -15.4%; in test [3], 21.4%; in test [4], 7.2%; in test [5] it was 6.1%; in test [6], 1.95%.
With `CCOC1CCCCO1` (stereo not given), the growth inhibition is -24.5% in test [1]; -4.1% in test [2]; -13.4% in test [3]; 9.4% in test [4]; -13.8% in test [5]; -8.1% in test [6].
In the case of `CCN(CC)CCC(=O)N1CCc2c([nH]c3ccccc23)C1c1cccnc1` (stereo not given), the growth inhibition was -26.9% in test [1]; -18.9% in test [2]; -3.95% in test [3]; -6.7% in test [4]; -0.1% in test [5]; -28.2% in test [6].
`NNC(=O)CNC(=O)c1ccccc1`: the growth inhibition was 11.5% in test [1]; -14.6% in test [2]; -10.9% in test [3]; 1.85% in test [4]; 0% in test [5]; -15% in test [6].
For `NC(=O)/N=N/C(N)=O`, the growth inhibition was 10.8% in test [1]; -1.05% in test [2]; 13.6% in test [3]; 15.2% in test [4]; 21.1% in test [5]; 27.7% in test [6].
On to `O=Cc1ccnc2c(Cl)cccc12`, for which the growth inhibition in test [1] was 16.4%; in test [2], 22.8%; in test [3], -1.1%; in test [4], 15.1%; in test [5] it was 6.3%; in test [6] it was 18%.
Consider `COC(=O)CC(NC(=O)OCc1ccccc1)C(=O)NC(COC(C)=O)C(=O)NCC(=O)OCc1ccccc1` (stereo not given), for which the growth inhibition in test [1] is 28.4%; in test [2], 10.4%; in test [3], 10.3%; in test [4] it was 15.6%; in test [5], 3.2%; in test [6], 16.4%.
Regarding `[N-]=[N+]=NC1(Cc2ccccc2)C(=O)c2cccc3c2N(CCC3)C1=O` (stereo not given), the growth inhibition in test [1] is 4.25%; in test [2], 8.55%; in test [3], -0.65%; in test [4] it was 16.2%; in test [5] it was 25.7%; in test [6], -11.2%.
With `C=CCNC(=S)Nc1cccc(OC(=O)NC2CCCCC2)c1`, the growth inhibition in test [1] was -0.15%; in test [2] it was 2.05%; in test [3], 3.75%; in test [4], -19.6%; in test [5], 14.3%; in test [6], -4.7%.
As for `Cc1cc(-n2cnc3c(Cl)ncnc32)ccc1N`, the growth inhibition was 10.8% in test [1]; 5.3% in test [2]; 0.95% in test [3]; 5.05% in test [4]; 10.8% in test [5]; -9.1% in test [6].
As for `C=C(C)C(=O)O[C@H]1C[C@@]23O[C@@H]2CCC(=C[C@H]2OC(=O)C(=C)[C@H]12)COC3O` (stereo not given in full), the growth inhibition in test [1] was 16.8%; in test [2], -12.6%; in test [3] it was 14.8%; in test [4], 9.45%; in test [5] it was 7.7%; in test [6] it was -22.8%.
Take `Cc1cccc(NN)c1`: the growth inhibition in test [1] is 59.6%; in test [2], 32.1%; in test [3], 7.45%; in test [4], 30%; in test [5], 23.3%; in test [6], 32.9%.
Turning to `CCc1cc2c(cc1C(=O)/C=C\c1ccco1)C(C)(C)CCC2(C)C`, the growth inhibition in test [1] was 97.2% (active); in test [2], 98.2% (active); in test [3], 97.5% (active); in test [4] it was 96.8% (active); in test [5], 97.7% (active); in test [6] it was 97.8% (active).
As for `C=C(C)COc1ccc(C2OCC(CC)C(CCC)O2)cc1` (stereo not given), the growth inhibition was -4.3% in test [1]; -10.6% in test [2]; -7.5% in test [3]; -45% in test [4]; 5% in test [5]; -9.25% in test [6].
